# Reference: the supplement of paper PMC6555819
# Tests used:
# Assay in all cases: PBM binding z-score (relative to random genomic background probes); higher = stronger binding; sequences stand for … in GC…GCGATTGACAGCGTAGAATGAAGG
# [1] = test system: FXR:RXRa (NR concentration 270 nM, RXRa partner concentration 90 nM)
# In short: (§1)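 Binding z-scores were set against random background probes. The data came from custom Agilent 4×180K protein-binding microarrays carrying double-stranded probes with 34-nt variable regions, incubated 1 h with ligand-free nuclear receptor dimers. Partner-specific antibodies detected binding, and scanned fluorescence was regression-normalized.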
# [2] = test system: LXRa:RXRa (NR concentration 270 nM, RXRa partner concentration 90 nM)
# In short: as §1
# [3] = test system: LXRa homodimer (NR concentration 270 nM)
# In short: as §1
# [4] = test system: LXRb:RXRa (NR concentration 270 nM, RXRa partner concentration 90 nM)
# In short: as §1
# [5] = test system: LXRb homodimer (NR concentration 270 nM)
# In short: as §1
# [6] = test system: PPARa:RXRa (NR concentration 270 nM, RXRa partner concentration 90 nM)
# In short: as §1
# [7] = test system: PPARg:RXRa (NR concentration 180 nM, RXRa partner concentration 90 nM)
# In short: as §1
# [8] = test system: PPARg:RXRa 270nM:90nM, anti-RXR (NR concentration 270 nM, RXRa partner concentration 90 nM)
# In short: as §1
# [9] = test system: PPARg:RXRa 30nM:10nM, anti-RXR (NR concentration 30 nM, RXRa partner concentration 10 nM)
# In short: as §1
# [10] = test system: PPARg:RXRa 90nM:30nM, anti-RXR (NR concentration 90 nM, RXRa partner concentration 30 nM)
# In short: as §1
# [11] = test system: PPARg:RXRa DBDmut IVT, anti-RXR (DBD mutation: RXRa K156A/R161A, NR concentration 270 nM, RXRa partner concentration 90 nM)
# In short: as §1
# [12] = test system: PPARg:RXRa IVT, anti-PPARg (NR concentration 270 nM, RXRa partner concentration 90 nM)
# In short: as §1
# [13] = test system: PPARg DBDmut:RXRa IVT, anti-PPARg (DBD mutation: PPARg1 K132A/R137A, NR concentration 270 nM, RXRa partner concentration 90 nM)
# In short: as §1
# [14] = test system: PPARg DBDmut IVT, anti-PPARg (DBD mutation: PPARg1 K132A/R137A, NR concentration 270 nM)
# In short: as §1
# [15] = test system: PPARg homodimer (NR concentration 180 nM)
# In short: as §1
# [16] = test system: PXR:RXRa (NR concentration 270 nM, RXRa partner concentration 90 nM)
# In short: as §1
# [17] = test system: PXR homodimer (NR concentration 270 nM)
# In short: as §1
# [18] = test system: RARa:RXR (NR concentration 270 nM, RXRa partner concentration 90 nM)
# In short: as §1
# [19] = test system: RARa homodimer (NR concentration 270 nM)
# In short: as §1
# [20] = test system: RARb:RXRa (NR concentration 270 nM, RXRa partner concentration 90 nM)
# In short: as §1
Sequence,PBM binding z-score [1],PBM binding z-score [2],PBM binding z-score [3],PBM binding z-score [4],PBM binding z-score [5],PBM binding z-score [6],PBM binding z-score [7],PBM binding z-score [8],PBM binding z-score [9],PBM binding z-score [10],PBM binding z-score [11],PBM binding z-score [12],PBM binding z-score [13],PBM binding z-score [14],PBM binding z-score [15],PBM binding z-score [16],PBM binding z-score [17],PBM binding z-score [18],PBM binding z-score [19],PBM binding z-score [20]
TCTCGGAGGACACGAAGGTCAGATCTTTCCAGAG,1.76,1.41,1.09,1.64,-0.544,1.98,0.475,1.77,2.61,2,1.59,0.717,-0.994,-1.02,2.07,2.44,2.3,2.16,0.52,3.35
CAAACTAGGTCACCGGAAGGTCCAAGTCCGCATG,4.24,3.41,0.716,2.42,0.547,5.28,8.9,7.31,5.06,7.02,8.74,8.78,2.63,2.9,2.36,2.43,-0.0607,3.18,1.11,4.39
CTCGAAAGGTCTTGCTCAGGTGAGTATACCAAAC,0.669,0.369,-0.371,0.506,-0.158,0.978,-0.115,0.563,-0.064,0.608,0.411,0.795,0.193,-0.313,0.433,0.314,-0.568,0.971,-0.363,1.75
CCTACTGGGCCATTCAGAAGTCATTGATCATATG,-0.391,-0.415,-0.186,-0.497,-0.171,0.968,0.302,0.341,-0.166,-0.00895,4.43,3.36,-0.17,-0.487,0.0197,-0.557,-0.689,-0.413,0.126,0.115
TAACCAAGGTGAAGGTCGTTGATCCCTCTGTAGA,2.07,2.07,0.0328,1.66,-0.394,2.58,3.03,3.53,2.15,4.01,1.46,2.78,-0.196,-0.741,0.785,1.48,0.489,1.92,-0.478,2.12
AGATTGAGGTTATACGTAGATCAGGGAAGAAAGT,1.82,1.79,0.26,1.37,0.202,2.91,1.21,1.56,0.644,1.05,2.54,1.38,1.05,1.23,0.726,1.23,0.75,1.7,0.422,1.28
ATACCAAGGTGATCGTGAGGTCGTGGATACTAAC,1.71,1.27,0.515,1.39,-0.127,2.17,0.846,0.784,-0.103,0.493,0.55,1.38,0.414,0.297,1.2,2.53,0.492,3.03,0.48,1.65
AATAAAGGGTCACTAGGCCAGAGTAGGTACGAAT,6.74,5.35,1.44,4.42,1.27,6.36,8.19,6.96,3.48,6.22,4.52,6.06,1.89,1.25,2.96,3.13,0.43,4.07,1.9,5.16
AGAATGAGGTTATACGTAGATCAGGGACGAAAGT,2.37,1.79,0.0917,1.55,-0.0358,3.23,1.83,2,0.651,1.6,3.78,2.16,1.14,1.42,0.4,1.12,0.405,1.49,0.392,1.42
CCTACTGAGCCAAGGTCATTGATCAGTCAAAGCA,3.46,3.43,1.43,3.3,0.637,3.61,0.656,1.62,0.331,0.858,0.598,0.834,-0.559,-0.729,2.66,3.69,2.46,3.64,1.47,3.15
CCCAGCAGGCCAATCTGGGTCACTCAAGGCTTGA,0.369,1.43,-0.513,0.944,-1.13,3.19,1.76,2.13,-0.161,1.13,3.08,4.97,-0.484,-1.45,0.339,1.31,-0.346,1.46,-0.731,1.63
CTACCAAGGTGAACAAGGTCGTTGATTACTATTC,1.47,1.38,0.19,1.91,-0.383,2.45,1.12,1.4,0.0996,0.622,2.26,2.58,0.576,0.29,0.831,2.96,1.95,2.45,0.346,2.16
CCTTACGGGTCACTCCAGGTTATAACATCGGAGT,4.88,7.46,2.11,5.8,0.0817,4.74,3.9,3.91,1.29,2.8,2.06,3.72,1.23,0.622,1.05,4.66,0.462,3.51,-0.23,3.67
